Measured values: PubChem BioAssay (NCATS)
For some of these results: Potency and affinity values are given separately. Active and inactive are the calls of the source. How the calls were made is not given here.

What was measured:
[1] = Ebola virus entry assay, green fluorescence channel
[2] = Ebola virus entry assay, blue channel fluorescence
[3] = Ebola virus entry assay, ratio channel
[4] = Ebola virus entry assay, green channel fluorescence
[5] = Ebola virus entry assay, reporter ratio channel; Channel type: primary
[6] = Ebola virus entry assay, blue channel (ratio component)
Wherever efficacy is given: 0% is about no effect.

CCOC(=O)c1c(N)sc2c1CCN(Cc1ccccc1)C2
inactive: efficacy [1] 21.5% | outcome [2] | outcome [3] | outcome [4] | outcome [5]

Nc1ccc(N=Nc2ccccc2)c(N)n1
active: AC50 [2] 39.8 µM | AC50 [5] 39.8 µM
inactive: efficacy [1] -23.7% | outcome [3] | outcome [4]

C=CC[N+]1([C@H]2C[C@H]3[C@@H]4CC[C@H]5C[C@H](OC(C)=O)[C@@H](N6CCCCC6)C[C@]5(C)[C@H]4CC[C@]3(C)[C@H]2OC(=O)CC)CCCCC1
inactive: efficacy [1] 47.7% | outcome [3] | outcome [4]
active: AC50 [2] 14.1 µM | AC50 [5] 28.2 µM

Cc1cccc(N(C)C(=S)Oc2ccc3ccccc3c2)c1
inactive: efficacy [1] 22.5% | outcome [4]
active: AC50 [2] 25.1 µM | AC50 [3] 25.1 µM | AC50 [5] 25.1 µM

Oc1ccc(Cl)cc1Cc1cc(Cl)ccc1O
inactive: efficacy [1] 31.6% | outcome [4]
active: AC50 [2] 3.55 µM | AC50 [3] 11.2 µM | AC50 [5] 11.2 µM

CN(C)CCN(Cc1cccs1)c1ccccn1
inactive: efficacy [1] 21.2% | outcome [4]
active: AC50 [2] 31.6 µM | AC50 [3] 17.8 µM | AC50 [5] 17.8 µM

CC(C)OC(=O)C(C(=O)OC(C)C)=C1SC=CS1
active: AC50 [2] 39.8 µM
inactive: efficacy [1] -38.6% | outcome [3] | outcome [4] | outcome [5]

CCCSS/C(CCO)=C(\C)N(C=O)Cc1cnc(C)nc1N
inactive: efficacy [1] -15.5% | outcome [2] | outcome [3] | outcome [4] | outcome [5] | outcome [6]

CCC1Nc2cc(Cl)c(S(N)(=O)=O)cc2S(=O)(=O)N1 (stereo unspecified)
inactive: efficacy [1] -28.2% | outcome [2] | outcome [3] | outcome [4] | outcome [5]

O=c1[nH]sc2cc(Cl)ccc12
active: AC50 [2] 39.8 µM | AC50 [5] 39.8 µM
inactive: efficacy [1] -42.1% | outcome [3] | outcome [4]

C[C@H](O)C(=O)Nc1c(I)c(C(=O)NC(CO)CO)c(I)c(C(=O)NC(CO)CO)c1I
inactive: efficacy [1] 6.82% | outcome [2] | outcome [3] | outcome [4] | outcome [5] | outcome [6]

Oc1c(Cl)cc(Cl)c(Cl)c1Cc1c(O)c(Cl)cc(Cl)c1Cl
inactive: efficacy [1] 19.2% | outcome [4]
active: AC50 [2] 28.2 µM | AC50 [3] 15.8 µM | AC50 [5] 15.8 µM

Cc1c(-c2ccccc2)oc2c(C(=O)OCCN3CCCCC3)cccc2c1=O
inactive: efficacy [1] -55.6% | outcome [2] | outcome [3] | outcome [4] | outcome [5]

CCOC(=O)NNc1nncc2ccccc12
inactive: efficacy [1] -15.2% | outcome [2] | outcome [3] | outcome [4] | outcome [5] | outcome [6]

O=C(NN1CCCC1)NS(=O)(=O)c1ccc(Cl)cc1
inactive: efficacy [1] -14.3% | outcome [2] | outcome [3] | outcome [4] | outcome [5] | outcome [6]

CCN(CC)C(=O)C1CN2CCc3cc(OC)c(OC)cc3C2CC1OC(C)=O (stereo unspecified)
inactive: efficacy [1] -20.8% | outcome [2] | outcome [3] | outcome [4] | outcome [5] | outcome [6]

CCCCCCCCCCCCOCCOCCOCCOCCOCCOCCOCCOCCOCCO
inactive: efficacy [1] -12.9% | outcome [2] | outcome [3] | outcome [4] | outcome [5] | outcome [6]
